SMILES strings stand for the structures. Active and inactive are the calls of the source. Unless noted, the rule behind the calls is not given here.

Experiment [1] deals with Wnt5a (protein binding on small-molecule microarray). Put plainly: small molecules binding Wnt5a protein – biophysical, small-molecule microarray, 635/667 nm fluorescence, primary screen (AID 1142).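 Note: fluorescence read at 667 nm with signal to noise per printed feature.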 Particulars: 635 nm fluorescence, higher = more signal.
A short description of experiment [2]: ATP-based viability of Huh7 replicon cells – cell-based, CellTiter-Glo luminescence, basal, 48 h, cytotoxicity control for HCV replication inhibitor project, primary screen (AID 1143).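 Note: Huh7 hepatoma cells carrying a hepatitis C replication reporter with no stimulus; test concentration not given here.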 Particulars: higher = more signal, called active from +8 up or from −8 down. In general terms: In antiviral work, replicon cells carry a viral genome segment that copies itself.

The nature of experiment [3]: Pseudomonas biofilm growth suppression – PAO1 strain, BacTiter-Glo luminescence, LB-PBS, primary screen (AID 1144). As to conditions: P. aeruginosa PAO1 biofilm, 12 h, higher = more signal.
The nature of experiment [4]: basal CRE-LacZ reporter activity in PC12 – cell-based, unstimulated, primary screen (AID 1145). As to conditions: no forskolin, luminescence, 4.5 h, higher = more signal, called active from +8 up or from −8 down.
A short description of experiment [5]: forskolin-driven CRE-LacZ activity in PC12 – cell-based, CRE-LacZ reporter, forskolin-stimulated, primary screen (AID 1146).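 Note: PC12 cells with 6xCRE LacZ reporter stimulated by forskolin 10 µM; beta-galactosidase reporter signal reflecting CREB driven transcription.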 Particulars: luminescence, 4.5 h, higher = more signal, called active from +8 up or from −8 down.
Experiment [6] addresses Streptavidin (Streptomyces avidinii) (UniProt P22629). Description: compounds binding control protein streptavidin – biophysical, small-molecule microarray, 635/667 nm fluorescence, artefact control for SMM compound annotation, primary screen (AID 1147).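 Note: signal reflects streptavidin binding to arrayed compounds as a control protein.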 Particulars: higher = more signal.
The nature of experiment [7]: probe aInhba binding on compound microarray – biochemical, small-molecule microarray, 635/667 nm fluorescence, primary screen (AID 1148).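 Note: score merges 667nm spot fluorescence with signal-to-noise for antibody binding to printed compounds.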 As to conditions: higher = more signal.
The target in experiment [8] is Torsin-1A (Homo sapiens) (UniProt O14656). Description: TOR1A wild-type binding on microarray – cell lysate, small-molecule microarray, lysate, 635/667 nm, primary screen (AID 1149). Particulars: COS7 hTOR1A-WT lysate, 635 nm fluorescence, higher = more signal.
The target is the same in experiment [9]. Put plainly: torsin A mutant lysate binding on microarrays – cell lysate, small-molecule microarray, COS7 lysate, 635/667 nm fluorescence, primary screen (AID 1150).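 Note: score pools 667 nm emission and signal to noise measuring lysate protein binding.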 Particulars: COS7 hTOR1A mutant lysate, 635 nm fluorescence, higher = more signal.
Experiment [10] has as its system Sonic hedgehog protein (Shh). Put plainly: Sonic hedgehog microarray binding compounds – biochemical, small-molecule microarray, 635/667 nm fluorescence, primary screen (AID 1151).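 Note: Shh protein binding to compounds spotted on small-molecule microarray slides; score combines spot fluorescence intensity with signal-to-noise across triplicate slides.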 As to conditions: 635 nm fluorescence, higher = more signal.
The nature of experiment [11]: optical density shifts of acrAB sulA E. coli – strain DRC41, OD650, 48 h, E. coli filamentation inducer project, primary screen (AID 1152).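 Note: E. coli MC1000 strain DRC41 lacking acrAB efflux pump and sulA.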 Particulars: higher = more signal, called active from +8 up or from −8 down.
Experiment [12] in a line: probe aLefty1 binding on compound microarray – biochemical, small-molecule microarray, 635/667 nm fluorescence, primary screen (AID 1153).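 Note: score merges spot fluorescence with signal-to-noise ratio from the scanned slide images.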 Particulars: higher = more signal.
Experiment [13] in a line: plasmodial surface anion channel blockers, osmotic lysis – cell-based, P. falciparum Indochina, OD700, 1 h, primary screen (AID 1154). As to conditions: P. falciparum Indochina infected RBC osmotic lysis, higher = more signal, called active from +8 up or from −8 down.
Experiment [14] is described as follows: plasmodial surface anion channel blockers, osmotic lysis – cell-based, P. falciparum Indochina, OD700, 2 h, primary screen (AID 1155).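 Note: lysis reports solute entry through the parasite surface anion channel PSAC.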 As to conditions: P. falciparum Indochina infected erythrocytes, higher = more signal, called active from +8 up or from −8 down.
Experiment [15] can be described thus: changes in parasitized red cell lysis, either direction – P. falciparum Indochina, OD700, 3 h, PSAC antagonist project, primary screen (AID 1156). As to conditions: P. falciparum-infected erythrocytes, osmotic lysis, higher = more signal, called active from +8 up or from −8 down.
Experiment [16] in a line: plasmodial surface anion channel blockers, osmotic lysis – cell-based, P. falciparum Indochina, OD700, 18 h, primary screen (AID 1157). Particulars: P. falciparum Indochina infected erythrocytes, osmotic lysis OD700, 18 h; higher = more signal, called active from +8 up or from −8 down.
Experiment [17] is described as follows: S6 kinase pathway phospho-S6 level changes – cell-based, A549, cytoblot, luminescence, serum-stimulated, primary screen (AID 1158).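 Note: serum-stimulated A549 lung adenocarcinoma cells; signal is phosphorylated S6 detected by cytoblot immunostaining with HRP secondary.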 Particulars: 5 h, higher = more signal.
Experiment [18] concerns the target NADPH oxidase 2 (Homo sapiens) (UniProt P04839). Put plainly: compounds shifting NOX2 Amplex Red fluorescence – cell-based, HEK293-NOX2, PMA-stimulated, NOX inhibitor project, primary screen (AID 1159). Note: test concentration not given here. As to conditions: 45 min, higher = more signal, called active from +8 up or from −8 down.
The target in experiment [19] is NADPH oxidase 4 (Homo sapiens) (UniProt Q9NPH5). Put plainly: compounds shifting NOX4 Amplex Red fluorescence – cell-based, HEK293-NOX4, tetracycline-induced, NOX inhibitor project, primary screen (AID 1160). Particulars: HEK293-NOX4, Amplex Red H2O2 fluorescence, 45 min; higher = more signal, called active from +8 up or from −8 down.
The target in experiment [20] is NADPH oxidase 5 (Homo sapiens) (UniProt Q96PH1). Put plainly: compounds shifting NOX5 Amplex Red fluorescence – cell-based, HEK293-NOX5, NOX inhibitor project, primary screen (AID 1161). As to conditions: HEK293-NOX5, ionomycin, 45 min, higher = more signal.
NADPH oxidase 5 (Homo sapiens), sequence (Q96PH1 whole entry, looked up): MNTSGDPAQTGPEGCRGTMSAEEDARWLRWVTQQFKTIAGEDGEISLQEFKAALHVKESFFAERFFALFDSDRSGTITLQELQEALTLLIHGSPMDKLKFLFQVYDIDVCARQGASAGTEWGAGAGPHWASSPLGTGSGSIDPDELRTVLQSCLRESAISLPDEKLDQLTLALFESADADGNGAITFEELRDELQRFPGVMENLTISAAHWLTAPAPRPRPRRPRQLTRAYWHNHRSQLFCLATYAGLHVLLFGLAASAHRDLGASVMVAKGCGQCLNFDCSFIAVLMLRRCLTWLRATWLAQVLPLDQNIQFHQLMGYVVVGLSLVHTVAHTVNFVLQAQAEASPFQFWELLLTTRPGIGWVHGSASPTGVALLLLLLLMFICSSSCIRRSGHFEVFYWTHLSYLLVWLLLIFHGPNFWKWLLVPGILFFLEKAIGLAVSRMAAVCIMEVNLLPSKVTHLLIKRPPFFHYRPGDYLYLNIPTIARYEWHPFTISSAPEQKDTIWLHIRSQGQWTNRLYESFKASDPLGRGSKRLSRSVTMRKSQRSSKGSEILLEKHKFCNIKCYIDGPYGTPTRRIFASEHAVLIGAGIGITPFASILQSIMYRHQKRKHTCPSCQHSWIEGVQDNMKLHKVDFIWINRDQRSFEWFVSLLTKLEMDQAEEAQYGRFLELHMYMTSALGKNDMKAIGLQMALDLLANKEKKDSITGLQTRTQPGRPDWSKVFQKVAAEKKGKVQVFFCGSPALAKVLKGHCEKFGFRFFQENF

Streptavidin (Streptomyces avidinii), sequence (P22629 whole entry, looked up): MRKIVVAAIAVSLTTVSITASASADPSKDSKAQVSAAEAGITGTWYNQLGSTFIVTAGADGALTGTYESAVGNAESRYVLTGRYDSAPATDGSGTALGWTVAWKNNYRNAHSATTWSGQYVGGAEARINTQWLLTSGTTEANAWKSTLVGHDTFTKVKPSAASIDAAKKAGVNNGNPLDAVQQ
Torsin-1A (Homo sapiens), sequence (O14656 whole entry, looked up): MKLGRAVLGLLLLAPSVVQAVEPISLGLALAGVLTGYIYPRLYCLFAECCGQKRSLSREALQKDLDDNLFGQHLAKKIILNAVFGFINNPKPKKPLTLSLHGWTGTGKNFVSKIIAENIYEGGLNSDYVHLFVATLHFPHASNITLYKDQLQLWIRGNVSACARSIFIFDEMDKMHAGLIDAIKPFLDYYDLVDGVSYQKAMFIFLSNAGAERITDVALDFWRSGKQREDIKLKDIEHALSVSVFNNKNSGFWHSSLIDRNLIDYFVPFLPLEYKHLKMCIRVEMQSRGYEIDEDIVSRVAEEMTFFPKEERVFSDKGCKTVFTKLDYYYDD
NADPH oxidase 4 (Homo sapiens), sequence (Q9NPH5 whole entry, looked up): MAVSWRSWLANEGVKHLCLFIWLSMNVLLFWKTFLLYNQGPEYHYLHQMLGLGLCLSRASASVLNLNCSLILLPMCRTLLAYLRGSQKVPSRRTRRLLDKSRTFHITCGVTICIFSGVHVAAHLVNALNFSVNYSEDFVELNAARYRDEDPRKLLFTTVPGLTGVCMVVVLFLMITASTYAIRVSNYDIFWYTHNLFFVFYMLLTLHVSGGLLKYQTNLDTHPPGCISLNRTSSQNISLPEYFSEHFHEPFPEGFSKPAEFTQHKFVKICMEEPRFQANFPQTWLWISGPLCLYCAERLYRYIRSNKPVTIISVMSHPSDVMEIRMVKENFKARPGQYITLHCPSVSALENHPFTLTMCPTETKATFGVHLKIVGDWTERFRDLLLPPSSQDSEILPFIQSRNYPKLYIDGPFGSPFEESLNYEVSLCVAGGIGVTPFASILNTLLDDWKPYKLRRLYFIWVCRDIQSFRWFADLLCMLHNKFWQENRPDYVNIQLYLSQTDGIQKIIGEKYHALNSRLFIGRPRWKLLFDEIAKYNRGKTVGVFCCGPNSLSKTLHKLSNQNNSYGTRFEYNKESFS
NADPH oxidase 2 (Homo sapiens), sequence (P04839 whole entry, looked up): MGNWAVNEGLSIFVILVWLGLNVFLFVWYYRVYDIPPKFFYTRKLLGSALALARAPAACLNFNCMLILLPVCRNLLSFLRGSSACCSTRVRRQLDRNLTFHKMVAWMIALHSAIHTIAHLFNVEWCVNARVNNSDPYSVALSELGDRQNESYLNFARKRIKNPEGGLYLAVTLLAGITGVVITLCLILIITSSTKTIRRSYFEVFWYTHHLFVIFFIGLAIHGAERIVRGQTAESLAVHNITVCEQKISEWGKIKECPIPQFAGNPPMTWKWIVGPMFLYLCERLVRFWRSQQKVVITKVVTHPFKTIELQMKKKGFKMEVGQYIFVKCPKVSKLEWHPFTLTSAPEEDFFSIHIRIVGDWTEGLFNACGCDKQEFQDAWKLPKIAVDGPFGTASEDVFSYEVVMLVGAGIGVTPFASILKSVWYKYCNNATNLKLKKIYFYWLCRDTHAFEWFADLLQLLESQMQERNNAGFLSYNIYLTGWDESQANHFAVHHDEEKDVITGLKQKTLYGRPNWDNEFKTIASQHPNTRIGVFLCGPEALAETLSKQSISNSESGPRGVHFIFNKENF

For `CC(C)C[C@@H]1NC(=O)[C@@H]2C[C@H](C(=O)O)[C@H](c3ccc(O)cc3)N2C1=O`, the composite z-score in experiment [1] was 0.415; in experiment [6], 0.741; in experiment [7], -0.013; with Torsin-1A (Homo sapiens) [8] it was 0.656; in the experiment with Torsin-1A (Homo sapiens) [9], 1.05; in experiment [10], 1.74. For the same compound, in [12], the composite z-score came to 0.013. For the same compound, the z-score in experiment [2] is -0.393 (inactive); in experiment [3], -0.934 (inactive); in [4], -0.114 (inactive); in experiment [5], -0.837 (inactive); in [11], 2.59 (inactive); in experiment [13], 4.56 (inactive). Besides, the z-score was 0.677 (inactive) in experiment [14]; -0.641 (inactive) in experiment [15]; 0.179 (inactive) in [16]; 1.09 in experiment [17]; 0.304 (inactive) in experiment [18]; 0.398 (inactive) in experiment [19]. Further, the z-score in experiment [20] was -0.107.

Turning to `COc1ccc(CCNC(=O)[C@@]2(Sc3ccc(C)cc3)CC(=O)N(Cc3cc(C(F)(F)F)cc(C(F)(F)F)c3)[C@@H]2c2ccc(CO)cc2)cc1`, the composite z-score is -0.668 in experiment [1]; -0.959 in experiment [6]; -0.127 in [7]; -1.43 with Torsin-1A (Homo sapiens) [8]; -1.53 with Torsin-1A (Homo sapiens) [9]; -2.14 in experiment [10]. This compound also came in with a composite z-score in experiment [12] of 0.469. Also, the z-score in experiment [2] is 0.305 (inactive); in [3], 0.731 (inactive); in [4], 0.495 (inactive); in [5], 0.84 (inactive); in [11] it was -0.601 (inactive); in experiment [13], 1.54 (inactive). The z-score is 0.518 (inactive) in experiment [14]; 0.0927 (inactive) in experiment [15]; -0.0392 (inactive) in [16]; 0.0684 in experiment [17]; -0.626 (inactive) in [18]; 0.539 (inactive) in [19]. Further, the z-score in experiment [20] came out at 1.02.

With `CCOC(=O)C1=C[C@@H](C(C)(C)C)N(S(=O)(=O)c2ccc(C)cc2)[C@H]1c1ccccc1Cl`, the composite z-score was found to be 0.548 in experiment [1]; 1.11 in [6]; 0.029 in experiment [7]; 0.296 with Torsin-1A (Homo sapiens) [8]; 0.315 with Torsin-1A (Homo sapiens) [9]; 0.577 in experiment [10]. The compound also returned a composite z-score in experiment [12] of 0.208. Also, the z-score in experiment [2] is -3.79 (inactive); in [3], 1.6 (inactive); in experiment [4], 0.986 (inactive); in [5] it was 1.53 (inactive); in experiment [11], -1.29 (inactive); in [13] it was -0.747 (inactive). For the same compound, the z-score in [14] was 0.627 (inactive); in experiment [15] it was -0.775 (inactive); in experiment [16] it was 0.193 (inactive); in experiment [17], -0.535; in [18], -1.54 (inactive); in [19], -0.44 (inactive). Moreover, the z-score in [20] worked out at 0.1.

As for `CN(C)CCCC[C@@H]1NC(=O)[C@@H]2C[C@H](C(=O)NCc3ccc(F)cc3)[C@H](c3ccc(O)cc3)N2C1=O`, the composite z-score is 0.939 in [1]; -0.574 in [6]; 0.305 in [7]; 0.704 in the experiment with Torsin-1A (Homo sapiens) [8]; 0.249 with Torsin-1A (Homo sapiens) [9]; 2.28 in experiment [10]. In addition, the composite z-score in experiment [12] is -0.0501. Further, the z-score was 0.0109 (inactive) in [2]; -0.886 (inactive) in experiment [3]; 0.557 (inactive) in [4]; -0.636 (inactive) in experiment [5]; -0.876 (inactive) in [11]; 1.98 (inactive) in experiment [13]. For the same compound, the z-score in [14] is 0.947 (inactive); in experiment [15], -1.62 (inactive); in experiment [16], 0.35 (inactive); in experiment [17], 0.359; in experiment [18], 0.391 (inactive); in experiment [19], -0.25 (inactive). The z-score in experiment [20] was 0.714.

`CC(c1ccccc1)C(O)C1C=CC2C(=O)N(c3ccccc3)C(=O)C2N1Nc1ccc(C#N)cc1` (stereo not given): the composite z-score in experiment [1] stood at 0.644; in [6], 0.17; in experiment [7] it was 0.179; in the experiment with Torsin-1A (Homo sapiens) [8], 0.618; with Torsin-1A (Homo sapiens) [9] it was 0.739; in [10], 1.18. The composite z-score in experiment [12] came out at 0.379. In addition, the z-score in experiment [2] was -0.661 (inactive); in experiment [3], -1.26 (inactive); in [4], -0.136 (inactive); in [5], 0.721 (inactive); in experiment [11], 1.16 (inactive); in [13] it was 14 (active). In addition, the z-score in experiment [14] was 1.58 (inactive); in experiment [15] it was 0.832 (inactive); in experiment [16], 0.264 (inactive); in experiment [17], 1.38; in [18], -1.9 (inactive); in experiment [19], -4.04 (inactive). Moreover, in [20], the z-score was -2.65.

In the case of `COc1ccc(CCNC(=O)[C@@]2(Sc3ccc(C)cc3)CC(=O)N(C(C)C)[C@@H]2c2ccc(CO)cc2)cc1`, the composite z-score in experiment [1] is -1.02; in experiment [6], -0.621; in [7], -0.137; with Torsin-1A (Homo sapiens) [8] it was 0.939; in the experiment with Torsin-1A (Homo sapiens) [9], 0.122; in experiment [10], -1.6. In experiment [12], the composite z-score was 0.0391. The z-score in experiment [2] was -0.583 (inactive); in [3] it was 0.305 (inactive); in [4], 1.56 (inactive); in [5], -0.519 (inactive); in [11], -0.58 (inactive); in experiment [13] it was 2.36 (inactive). Moreover, the z-score in experiment [14] was 0.741 (inactive); in experiment [15] it was 0.152 (inactive); in experiment [16], 0.549 (inactive); in experiment [17], -0.21; in experiment [18] it was -0.575 (inactive); in experiment [19] it was -1.16 (inactive). Also, the z-score in experiment [20] is -2.03.

Turning to `C=CCC(OC(C)=O)[C@@H]1[C@@H](N(Cc2cc3ccccc3o2)C(=O)Cc2ccc(OC)cc2)c2cc(OCCCO)ccc2N1C(=O)Cc1ccc2ccccc2c1` (stereo not given in full), the composite z-score is -0.211 in experiment [1]; 0.0489 in experiment [6]; -0.155 in experiment [7]; -0.773 with Torsin-1A (Homo sapiens) [8]; -1.01 with Torsin-1A (Homo sapiens) [9]; -0.155 in experiment [10]. In [12], this compound returned a composite z-score of 0.152. Moreover, the z-score in experiment [2] is -0.392 (inactive); in experiment [3] it was 0.334 (inactive); in [4], 1.25 (inactive); in [5], 0.775 (inactive); in [11] it was -0.476 (inactive); in [13] it was 2.63 (inactive). Moreover, the z-score is -0.005 (inactive) in experiment [14]; 1.35 (inactive) in experiment [15]; 0.308 (inactive) in experiment [16]; 0.638 in experiment [17]; -0.282 (inactive) in [18]; -0.427 (inactive) in [19]. The z-score in experiment [20] stood at 1.21.

Consider `COc1ccccc1CN1C(=O)c2ccccc2[C@](Cc2ccccc2I)(C(=O)NCCCN(C)C)[C@@H]1c1ccc(CO)cc1`, for which the composite z-score was 0.168 in experiment [1]; 0.956 in experiment [6]; -0.187 in experiment [7]; -0.26 in the experiment with Torsin-1A (Homo sapiens) [8]; 0.409 with Torsin-1A (Homo sapiens) [9]; 0.814 in [10]. Further, the composite z-score in experiment [12] was -0.275. The z-score was -5.84 (inactive) in experiment [2]; 0.777 (inactive) in experiment [3]; 3.31 (inactive) in experiment [4]; 5.18 (inactive) in experiment [5]; -6.9 (inactive) in experiment [11]; 2.8 (inactive) in experiment [13]. Besides, the z-score in experiment [14] was -0.551 (inactive); in experiment [15], -5.31 (inactive); in [16], -0.379 (inactive); in experiment [17], -2.54; in [18], -10.2 (active); in [19], -4.81 (inactive). Moreover, the z-score in experiment [20] is -4.8.

The record behind these values is PubChem BioAssay.
